This note sets out measurements from PubChem BioAssay (NCATS).

The structures appear in SMILES notation. Results filed as inconclusive are left out. A call without a number means that no potency is given here. Calls of active or inactive are those of the source. Calls follow the shape of the dose curve; as a rule, active = well fitted cell-killing curve with a large enough effect; inconclusive = small, poorly fitted or top-dose-only effect; inactive = flat fitted curve, though single readings scatter.
Potency is read from the fitted curve at half-maximal effect.

This assay is described as follows: Cell Viability - LYMP1-003 - Assay at 40 hr (AID 964). Also: nearly all actives have a fitted effect of over 60% in size. The note with it: LYMP1-003 lymphoblastoid viability; series mostly up to 92.2 µM. The text has this: NIH Chemical Genomics Center [NCGC]
NIH Molecular Libraries Screening Centers Network [MLSCN]
National Institutes of Environmental Health Sciences [NIEHS]
National Toxicology Program [NTP]
We have developed a 1536-well cell-based assay for quantitative high throughput screening (qHTS) against a number of cell lines to determine in vitro cytotoxicity of small molecules. This particular assay uses a human lymphoblastoid cell line (LYMP1-003) purchased from Coriell Institute for Medical Research.
NCGC Assay Protocol Summary:
The CellTiter-Glo luminescent cell viability assay (Promega) is a homogeneous method to measure the number of viable cells in culture. The end point readout of this assay is based on quantitation of intracellular ATP, an indicator of metabolic activity, using the luciferase reaction. Luciferase catalyzes the oxidation of beetle Luciferin to oxyluciferin and light in the presence of ATP. The luminescent signal is proportional to amount of ATP present.
Using the CellTiter-Glo luminescent cell viability assay, the amount of cellular ATP was measured in the lymphoblastoid cell line with complete culture medium following compound treatment for 40 hours. The assay was performed in opaque white Kalypsys 1536-well plates. In the screen, tetraoctylammonium bromide was used as positive control. Library compounds were measured for their ability to cause acute toxicity in the cell line, as reflected by a decrease in intracellular ATP levels, in a concentration-dependent manner. […] AC50 values were determined from concentration-response data modeled with the standard Hill equation.
qHTS protocol for CellTiter Glo lymphoblastoid cellular assay
[Step] [Parameter] [Value] [Description]
1. Reagent; 5 uL; 2500 lymphoblastoid cells/well
2. Time; 5 hr; 37 C incubation
4. Controls; 23 nL; Tetraoctylammonium bromide 6.4pM to 92 uM
5. Time; 40 hr; 37 C incubation
6. Reagent; 5 uL; CellTiter Glo reagent
7. Time; 30 min; Room Temperature
8. Detection; Luminescence; Viewlux plate reader
Keywords: cell viability, cytotoxicity, lymphoblastoid cell line, luminescence, NTPHTS, NTPHTS_NCGC, NIEHS, DSSTox, MLSMR, MLSCN, NIH Roadmap, qHTS, NCGC
As for `Clc1ccc2ccccc2c1`, the Potency entry was “inactive”.

In the case of `ClCBr`, the Potency result is “inactive”.

As to `O=C(O)COc1ccc(Cl)cc1Cl`, the Potency result is “inactive”.

Regarding `c1ccc(OP(Oc2ccccc2)Oc2ccccc2)cc1`, the Potency entry was “inactive”.

For `CC(C)(c1ccccc1)c1ccc(O)cc1`, the Potency entry is “inactive”.

For `ClC(Cl)=C(c1ccc(Cl)cc1)c1ccc(Cl)cc1`, the Potency result was “inactive”.

As for `CC(C)(C)OOC(C)(C)C`, the Potency result is “inactive”.

On to `O=NN(CCO)CCO`, for which the Potency result is “inactive”.

As to `C=CC(=O)OCC`, the Potency entry was “inactive”.

Take `COc1ccc(C=O)cc1OC`: the Potency result was “inactive”.

Regarding `C=CC(C)=O`, the Potency result is “inactive”.

For `C/C=C/c1ccc2c(c1)OCO2`, the Potency result was “inactive”.

In the case of `Clc1cccc(C(Cl)(Cl)Cl)n1`, the Potency result was “inactive”.

Regarding `BrCCBr`, the Potency result was “inactive”.

On to `CCC[CH2][Sn]([Cl])([Cl])[Cl]`, for which the Potency result is “inactive”.

In the case of `C=C(C)C#N`, the Potency result was “inactive”.

Turning to `OCC1CO1` (stereo not given), the Potency result is “inactive”.

In the case of `Cc1ccc2ccccc2c1`, the Potency result is “inactive”.

In the case of `O=[N+]([O-])c1ccc(Cl)c(Cl)c1`, the Potency entry is “inactive”.

In the case of `Cc1cccc([N+](=O)[O-])c1`, the Potency result was “inactive”.

In the case of `C=CCc1ccc(OC)cc1`, the Potency entry is “inactive”.

Regarding `CCOCN(C(=O)CCl)c1c(C)cccc1CC`, the Potency is 50.1 µM (active).

Turning to `Oc1ccc(Cl)cc1Cl`, the Potency result is “inactive”.

`C1CCC2CCCCC2C1` (stereo not given): the Potency entry is “inactive”.

Turning to `COP(=S)(OC)Oc1ccc([N+](=O)[O-])cc1`, the Potency entry was “inactive”.

With `Cc1ccccc1N`, the Potency entry is “inactive”.

As for `CCCC(=O)Cl`, the Potency entry is “inactive”.

Turning to `COC1=CC(=O)OC(CCc2ccccc2)C1` (stereo not given), the Potency result is “inactive”.

For `CCSC(=O)Cl`, the Potency entry is “inactive”.

Turning to `Nc1ccc(Br)cc1`, the Potency result is “inactive”.

As for `Cc1cccc(C#N)c1`, the Potency result was “inactive”.

As to `CCNc1nc(Cl)nc(NC(C)C)n1`, the Potency entry is “inactive”.

For `O=C(Cl)/C=C/C(=O)Cl`, the Potency entry was “inactive”.

Turning to `Brc1ccccc1`, the Potency entry is “inactive”.

Take `COc1ccc(N)cc1`: the Potency result was “inactive”.

Take `ClC(Cl)=C(Cl)C(Cl)=C(Cl)Cl`: the Potency entry was “inactive”.

In the case of `CC(C)(OO)c1ccccc1`, the Potency entry was “inactive”.

As to `C=CC(=C)C`, the Potency entry was “inactive”.

Consider `C[N+](C)(C)Cc1ccccc1`, for which the Potency result was “inactive”.

Turning to `O=[N+]([O-])c1cccc2ccccc12`, the Potency result was “inactive”.
